Compound activity from PubChem.
This is a sample that favours compounds with a hit; in the whole collection about 2.5% have one here.
POLI inh: qHTS for Inhibitors of Polymerase Iota | Pol iota fluorescent replication assay, 10 min | Potency, µM (doses to about 115 µM), inactives show at the highest dose activity, negative = inhibition, usual class: inhibitors | AID 588590, 2011 | DNA polymerase iota (Homo sapiens), Q9UNA4 | actives 1% (n = 390,000)
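Pol iota at 10 nM preincubated 15 min with compounds at room temperature; reaction started with fluorescent substrate, 50 nM final. Fluorescence read kinetically at 0 and 10 min; buffer-only wells as negative control.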
POLH inh: qHTS for Inhibitors of Polymerase Eta; DNA polymerase eta (Homo sapiens), Q9Y253; recombinant Pol eta, fluorescent DNA replication assay; Potency, µM (series often up to 114 µM), for inactives: at the highest dose activity change, negative = inhibition, usual class: inhibitors; actives 1.2% (n = 390,000); AID 588591, 2011; also: % is scaled to controls: 0 for no effect and ±100 for the full control effect
Target sequence (Q9Y253 whole entry, looked up): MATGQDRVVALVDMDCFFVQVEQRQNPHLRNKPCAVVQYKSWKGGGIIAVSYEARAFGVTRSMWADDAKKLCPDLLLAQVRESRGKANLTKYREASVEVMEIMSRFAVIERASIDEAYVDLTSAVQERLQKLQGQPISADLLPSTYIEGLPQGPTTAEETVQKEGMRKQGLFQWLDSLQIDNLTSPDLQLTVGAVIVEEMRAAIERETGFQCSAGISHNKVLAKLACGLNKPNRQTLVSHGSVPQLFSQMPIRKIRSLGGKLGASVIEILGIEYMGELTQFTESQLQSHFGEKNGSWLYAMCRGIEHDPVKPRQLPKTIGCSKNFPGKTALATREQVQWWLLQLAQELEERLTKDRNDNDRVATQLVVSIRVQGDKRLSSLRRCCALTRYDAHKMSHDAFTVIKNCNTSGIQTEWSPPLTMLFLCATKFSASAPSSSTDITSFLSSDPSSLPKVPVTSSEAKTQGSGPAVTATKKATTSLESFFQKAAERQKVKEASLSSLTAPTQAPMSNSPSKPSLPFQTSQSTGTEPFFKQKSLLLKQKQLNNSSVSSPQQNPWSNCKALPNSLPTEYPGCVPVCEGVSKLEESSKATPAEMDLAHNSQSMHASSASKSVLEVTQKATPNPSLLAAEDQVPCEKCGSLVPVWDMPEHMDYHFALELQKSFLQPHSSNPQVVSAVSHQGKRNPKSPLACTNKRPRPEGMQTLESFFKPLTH
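Pol eta (10 nM) was preincubated with compounds for 15 min at room temperature, after which fluorescent replication substrate (50 nM final) was added to start the reaction. Fluorescence was read kinetically at 0 and 10 min.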
Pol kappa inh: qHTS for Inhibitors of Polymerase Kappa; DNA polymerase kappa (Homo sapiens), Q9UBT6; purified Pol kappa, fluorescent DNA synthesis assay, 10 min; Potency, µM (top dose mostly 107 µM), for the others: top-dose activity, negative = inhibition, most hits filed as inhibitors; actives 0.53% (n = 400,000); AID 588579, 2011; also: % is scaled to controls: 0 for no effect and ±100 for the full control effect
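Activity was followed as the change in fluorescence between reads at 0 and 10 min after starting the reaction with 50 nM substrate. Beforehand, 10 nM polymerase had been preincubated with compound for 15 min at room temperature.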
WRN inhibitor: qHTS for Inhibitors of WRN Helicase | Bifunctional 3'-5' exonuclease/ATP-dependent helicase WRN (Homo sapiens), Q14191 | WRN helicase unwinding, fluorescent forked duplex, kinetic | Potency, µM (top dose mostly 114 µM), for inactives: top-dose activity change, negative = inhibition, most hits filed as inhibitors | actives 0.46% (n = 360,000) | AID 651768, 2012; also: % is scaled to controls: 0 for no effect and ±100 for the full control effect; nearly all actives have a fitted effect of over 55% in size
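Kinetic fluorescence helicase assay: unwinding of a quenched forked DNA duplex (100 nM final) with 2 mM ATP final raises red fluorescence (525/598 nm). Compounds sat 15 min at room temperature with 20 nM WRN beforehand.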
POLB inh: qHTS Assay for Inhibitors of DNA Polymerase Beta | Pol beta primer extension/strand displacement, fluorescence kinetic | P06746 | Potency, µM (highest dose often 114 µM), for the others: at the top dose activity change, negative = inhibition, hits mostly inhibitors | actives 1.3% (n = 340,000); also: % is scaled to controls: 0 for no effect and ±100 for the full control effect
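10 nM enzyme + cpd, 15 min RT; start with substrate 50 nM final; read 0 min and after 10 min RT. Corrected, normalized data; 4-parameter Hill curve fit.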
L3MBTL1 inh: qHTS Assay for the Inhibitors of L3MBTL1. AID 485360, 2010. Lethal(3)malignant brain tumor-like protein 1 (Homo sapiens), Q9Y468. AlphaScreen L3MBTL1–H3K9me1 peptide binding. Potency, µM (top dose mostly 57.1 µM), for inactives: top-dose activity, negative = inhibition, hits mostly inhibitors. actives 0.66% (n = 230,000); also: % is scaled to controls: 0 for no effect and ±100 for the full control effect; nearly all actives have a fitted effect of over 60% in size
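AlphaScreen proximity signal between nickel-chelate acceptor and streptavidin donor beads (final 10 ug/mL) reports binding of 50 nM L3MBTL1 to 75 nM biotin-H3 K9me1 peptide; complex incubated with compounds 30 min at room temperature; cefsulodin titration as control.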
Starred values were filed as active, the others as inactive; ? = inconclusive; · = no result given; ! = a repeat was not active; [ ] = remark or other dose. Calls follow the shape of the dose curve; as a rule, active = well fitted curve in the direction sought with a large enough effect; inconclusive = small, poorly fitted or top-dose-only effect, or another doubt; inactive = no such curve, though single readings can be large; an effect the other way counts as inactive or inconclusive. Potency is read from the fitted curve at half-maximal effect.

SMILES | POLI inh | POLH inh | Pol kappa inh | WRN inhibitor | POLB inh | L3MBTL1 inh
Cc1sc2nc(COC(=O)c3c(F)cccc3F)[nH]c(=O)c2c1C | 92.0% | -13.8% | 0.7% | -1.8% | -27.5% | 9.0%
Cc1nc(NC(=O)COC(=O)/C=C/c2ccco2)c(Cl)cc1Cl | 31.6µM* | 28.2µM* | 70.8µM* | -1.2%[11.6 µM] | · | -14.6%
CCCn1c(N)c(C(=O)CSc2nnc(-c3c[nH]c4ccccc34)n2C2CC2)c(=O)[nH]c1=O | 98.2% | -23.6% | -20.1% | -18.2% | · | -3.3%
Cc1ccc2c(nc3s/c(=C/c4cccs4)c(=O)n32)c1C | ? | 20µM* | ? | -24.0% | 31.6µM* | -4.2%
COc1ccc(S(=O)(=O)N2CCCC(C(=O)NC3CCCCC3)C2)cc1 (stereo not drawn) | 6.1% | 0.0% | -1.1% | 6.9% | 6.5% | ·
Cc1cccc2cc(-c3nc4ccc(C(=O)O)cc4[nH]3)c(=O)oc12 | ? | 22.4µM* | ? | -3.0% | ? | ·
O=C(O)c1cnn2c1C(=O)N(Cc1cccs1)CC2 | 9.2% | 31.6µM* | 7.0% | -3.5% | 20µM* | ·
CN(C)c1ccc(N=Nc2ccc(S(N)(=O)=O)cc2)cc1 | 20µM* | ? | -36.0% | -18.9% | ? | ·
O=C(Cn1nnc(-c2ccc(Cl)cc2)n1)NCc1ccco1 | 39.8µM* | -9.4% | ? | -8.6% | ? | -4.9%[11.4 µM]
Cc1ccc(-c2cc(C(=O)Nc3ccc(S(=O)(=O)Nc4ncccn4)cc3)[nH]n2)c(O)c1C | ? | 44.7µM* | -30.6% | ? | ? | ·
CCOC(=O)C1=C(C)N=c2s/c(=C\c3ccc(O)c([N+](=O)[O-])c3)c(=O)n2C1c1ccccc1OC (stereo not drawn) | ? | 8.1% | -22.5% | -14.2% | 1.0% | -9.1%
Cc1nc2c(O)c3c(c(O)c2nc1C)C1C=CC3CC1 | 14.1µM* | 2.2% | -5.0% | -19.0% | · | ·
COc1ccc(-c2noc(CSc3nnc(-c4ccncc4)n3-c3ccc(F)cc3)n2)cc1OC | -9.6% | 1.5% | -10.1% | -5.2%[57.1 µM] | 1.1% | -8.3%
CCOc1ccc(NC(=O)Cn2c(=O)oc3cc(S(=O)(=O)N4CCC(C)CC4)ccc32)cc1 | -3.3% | -1.2% | -10.0% | · | -0.4% | ·
Cn1nnnc1SCc1cc(=O)n2ccsc2n1 | 29.2% | -18.6% | 6.4% | 1.3% | 3.0% | 6.1%
COC(=O)CCC(=O)OC1(C)C(=O)C=C2C=C(C3CC3)N(C3CC3)C=C2C1=O (stereo not drawn) | 14.1µM* | -14.1% | -16.4% | 6.4% | -10.5% | ·
Cc1ccc(C(C)C)c(OCC(=O)OCC(=O)c2c(N)n(C)c(=O)n(C)c2=O)c1 | 3.8% | -5.2% | -16.7% | -16.0% | · | 3.9%
CC(C)CCNC(=O)NC(=O)CSc1ncccn1 | 13.3% | -22.8% | 0.6% | 1.4% | 27.6% | 0.1%
CN(C)c1ccc(Cc2cc3c(O)ccc(O)c3cc(Cc3ccc(N(C)C)cc3)c2=O)cc1 | 3.16µM* | 2.24µM* | 7.94µM* | 12.6µM* | · | ·
O=C1S/C(=C/c2ccc(N3CCOCC3)o2)C(=O)N1Cc1ccc(F)cc1 | 1.5% | 6.3% | -23.2% | -6.8% | 12.0% | -2.8%
Cc1cc(NS(=O)(=O)c2ccc(NC(=O)c3ccco3)cc2)nc(C)n1 | -4.4% | ? | -7.9% | 7.7% | -0.6% | ·
CCCN1C(=O)/C(=C/c2c(N3CCNC(=O)C3CC(=O)OC)nc3c(C)cccn3c2=O)SC1=S (stereo not drawn) | · | · | · | · | 89.1µM* | 3.3%
CN(CC(=O)Nc1c(Cl)cccc1Cl)C(=O)Cc1ccsc1 | 11.0% | -7.4% | -5.1% | -6.7% | · | 0.9%
O=C(O)/C(=N/NC(=O)c1ccc(Cl)cc1)c1ccccc1 | 8.1% | -14.2% | 1.0% | -2.5% | 25.1µM* | 8.8%
O=C(N=Nc1c(O)[nH]c2ccccc12)c1cccc(S(=O)(=O)Nc2ccccc2Cl)c1 | 3.4% | -4.4% | -10.0% | -17.2% | 2.5% | -19.8%
SMILES | POLI inh | POLH inh | Pol kappa inh | WRN inhibitor | POLB inh | L3MBTL1 inh
Cc1ccc(/C=C2/C(=O)ON=C2c2ccccc2)o1 | 3.98µM* | 35.5µM* | 22.4µM* | ? | -6.9% | -11.9%
Cc1ccc2oc(-c3ccc(NC(=O)c4ccncc4)cc3O)nc2c1 | 76.1% | 11.3% | -10.7% | 2.4%[57.1 µM] | ? | -8.0%
CCc1nc2ccc(C(=O)Nc3ccc(OC)c(OC)c3)cn2c1N(CC)Cc1ccc(OC)c(OC)c1 | · | · | · | -6.1% | · | ·
O=C(Nc1cccc(NC(=O)c2ccc(Br)o2)n1)c1ccc(Br)o1 | 14.1µM* | ? | -11.2% | ? | 25.7% | -3.5%
Fc1cccc(CSc2nc3ncccc3[nH]2)c1 | 5.3% | 1.2% | -2.7% | 3.1% | -0.6% | -4.4%
Cc1ccc(NC(=O)C2(C)CCN2Cc2ccc(OC(C)C)cc2)cc1 (stereo not drawn) | · | · | · | -3.3% | · | ·
CSCCC(NC(=O)C1CCCC1)c1nnc2ccccn12 (stereo not drawn) | 70.0% | -10.1% | 6.3% | -0.9% | 10.6% | ·
CC(C)CNC(=O)COC(=O)c1c2c(nc3ccccc13)/C(=C/c1cccs1)CC2 | ? | ? | -7.6% | -28.3%[57.1 µM] | 17.8µM* | ?
C/C(=N/NC(=O)c1ccco1)c1cccc(NC(=O)c2ccc(C)o2)c1 | 19.1% | 2.3% | 2.6% | -5.1% | 4.9% | -1.8%
CC1(C)CC(=O)C(C(=O)CCCCC(=O)C2C(=O)CC(C)(C)CC2=O)C(=O)C1 | 14.9% | -7.7% | -19.7% | -4.4% | ? | 0.6%
CN1CCN(C(=O)/C=C/c2ccc([N+](=O)[O-])o2)CC1 | -9.7% | -20.7% | -10.3% | 2.7% | 39.3% | ·
CC1/C=C/C=C/C=C/C=C/C=C/C=C/C=C/C(OC2OC(C)C(O)C(N)C2O)CC2O[C@@](O)(CC(O)CC(O)C(O)CCC(O)CC(O)CC(=O)OC(C)[C@H](C)C1O)CC(O)C2C(=O)O (stereo partly drawn) | · | · | 3.55µM* | · | · | ·
O=c1ccc2ccc(Oc3ccc([N+](=O)[O-])cc3Cl)cc2o1 | 14.1% | -10.3% | 0.6% | -4.1% | -20.0% | ·
C=C1CCN([C@@H](C)C(=O)OCc2ccc(C)cc2)S(=O)(=O)c2ccccc21 | -19.0% | -9.2% | -16.4% | -7.5% | -13.3% | ·
COc1ccc(C(=O)c2ccccc2)c(O)c1O | · | · | 10µM* | · | · | ·
CCCCC/C=C/C=C1/C(=O)C=C[C@@H]1C/C=C\CCCC(=O)O | · | · | 3.16µM*! | · | · | ·
C=CCNC(=O)c1cccc2c1C(=O)c1ccc(N3CCOCC3)cc1S2(=O)=O | 8.5% | 3.3% | -3.0% | -1.6% | · | 0.2%
CC(=O)OCCCNc1cc(SCc2ccco2)c2nonc2c1[N+](=O)[O-] | 3.16µM* | 22.4µM* | 12.6µM* | 22.4µM* | 14.1µM* | ?
CCC(C(=O)NCc1ccco1)n1nc(-c2ccc(OC)cc2)ccc1=O (stereo not drawn) | ? | ? | ? | -6.5%[11.6 µM] | 44.7µM* | -26.6%
